31 targets from the supplement of paper PMC10849652 can be followed below.

The full data set covers some 7,900 targets. This sample favours those with a hit. About 0.6% of all pairs of compound and target were hits.

Chain of UniProt Q86WA6 (Q86WA6 whole entry, looked up): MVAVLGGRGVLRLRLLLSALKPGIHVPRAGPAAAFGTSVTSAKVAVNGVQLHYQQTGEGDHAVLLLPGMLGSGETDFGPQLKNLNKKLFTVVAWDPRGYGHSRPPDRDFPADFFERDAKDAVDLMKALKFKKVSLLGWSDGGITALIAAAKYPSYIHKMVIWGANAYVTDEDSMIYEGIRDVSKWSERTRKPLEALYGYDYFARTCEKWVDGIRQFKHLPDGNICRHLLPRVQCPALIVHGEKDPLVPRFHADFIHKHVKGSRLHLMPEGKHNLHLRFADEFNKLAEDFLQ
Chain of UniProt O00170 (O00170 whole entry, looked up): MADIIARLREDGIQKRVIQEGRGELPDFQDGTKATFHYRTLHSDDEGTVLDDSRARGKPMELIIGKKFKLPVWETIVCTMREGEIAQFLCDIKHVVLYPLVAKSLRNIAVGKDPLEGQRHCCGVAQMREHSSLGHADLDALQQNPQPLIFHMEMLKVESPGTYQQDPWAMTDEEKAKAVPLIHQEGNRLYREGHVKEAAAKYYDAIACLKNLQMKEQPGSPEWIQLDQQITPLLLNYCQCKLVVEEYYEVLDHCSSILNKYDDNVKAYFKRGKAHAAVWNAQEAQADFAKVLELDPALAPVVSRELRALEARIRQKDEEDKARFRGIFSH
Chain of UniProt Q4L235 (Q4L235 whole entry, looked up): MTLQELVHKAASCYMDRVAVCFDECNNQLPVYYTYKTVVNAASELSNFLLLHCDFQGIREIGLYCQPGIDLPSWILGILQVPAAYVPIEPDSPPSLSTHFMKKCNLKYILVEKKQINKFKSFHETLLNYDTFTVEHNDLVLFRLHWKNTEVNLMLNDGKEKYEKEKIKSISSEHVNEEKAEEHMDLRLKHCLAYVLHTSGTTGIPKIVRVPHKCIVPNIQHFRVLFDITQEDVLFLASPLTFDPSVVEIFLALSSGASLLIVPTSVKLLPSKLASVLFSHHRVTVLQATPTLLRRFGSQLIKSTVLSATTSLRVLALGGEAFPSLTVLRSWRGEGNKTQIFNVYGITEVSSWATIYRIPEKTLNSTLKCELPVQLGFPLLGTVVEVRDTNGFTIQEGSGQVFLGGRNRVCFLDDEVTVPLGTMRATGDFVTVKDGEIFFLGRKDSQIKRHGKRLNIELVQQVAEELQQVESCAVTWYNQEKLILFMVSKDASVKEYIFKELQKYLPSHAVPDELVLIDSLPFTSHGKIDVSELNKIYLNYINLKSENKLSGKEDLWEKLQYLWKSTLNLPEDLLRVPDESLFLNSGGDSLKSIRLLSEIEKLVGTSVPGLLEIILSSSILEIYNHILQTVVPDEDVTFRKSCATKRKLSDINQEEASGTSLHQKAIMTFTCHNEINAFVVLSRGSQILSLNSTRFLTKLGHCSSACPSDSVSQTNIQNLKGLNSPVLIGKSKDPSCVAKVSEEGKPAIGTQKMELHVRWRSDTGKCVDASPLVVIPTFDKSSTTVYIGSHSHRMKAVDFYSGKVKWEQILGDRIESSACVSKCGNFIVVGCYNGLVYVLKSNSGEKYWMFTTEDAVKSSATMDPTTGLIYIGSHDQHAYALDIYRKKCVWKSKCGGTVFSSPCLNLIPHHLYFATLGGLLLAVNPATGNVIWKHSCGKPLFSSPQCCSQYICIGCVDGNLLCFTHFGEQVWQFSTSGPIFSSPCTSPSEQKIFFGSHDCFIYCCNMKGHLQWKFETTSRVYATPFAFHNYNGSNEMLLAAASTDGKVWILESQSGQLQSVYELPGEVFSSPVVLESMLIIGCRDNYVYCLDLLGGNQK
Chain of UniProt P42331 (P42331 whole entry, looked up): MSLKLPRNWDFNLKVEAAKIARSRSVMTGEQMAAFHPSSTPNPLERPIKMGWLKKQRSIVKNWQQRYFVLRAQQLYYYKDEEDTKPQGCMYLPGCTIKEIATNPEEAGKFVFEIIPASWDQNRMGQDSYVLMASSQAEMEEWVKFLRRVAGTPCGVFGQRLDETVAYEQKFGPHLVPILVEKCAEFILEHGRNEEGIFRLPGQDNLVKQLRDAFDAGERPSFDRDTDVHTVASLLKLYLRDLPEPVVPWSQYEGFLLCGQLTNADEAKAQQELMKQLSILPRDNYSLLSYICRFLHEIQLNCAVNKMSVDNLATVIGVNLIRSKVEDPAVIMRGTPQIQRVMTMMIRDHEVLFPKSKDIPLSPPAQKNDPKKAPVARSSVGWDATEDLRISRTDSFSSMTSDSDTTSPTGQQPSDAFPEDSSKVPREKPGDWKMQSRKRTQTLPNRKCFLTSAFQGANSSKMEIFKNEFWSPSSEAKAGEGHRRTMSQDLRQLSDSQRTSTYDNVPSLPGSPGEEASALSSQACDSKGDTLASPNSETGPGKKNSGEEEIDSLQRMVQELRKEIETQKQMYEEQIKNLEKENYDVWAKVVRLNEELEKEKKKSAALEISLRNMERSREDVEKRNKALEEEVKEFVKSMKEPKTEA
Chain of UniProt Q99943 (Q99943 whole entry, looked up): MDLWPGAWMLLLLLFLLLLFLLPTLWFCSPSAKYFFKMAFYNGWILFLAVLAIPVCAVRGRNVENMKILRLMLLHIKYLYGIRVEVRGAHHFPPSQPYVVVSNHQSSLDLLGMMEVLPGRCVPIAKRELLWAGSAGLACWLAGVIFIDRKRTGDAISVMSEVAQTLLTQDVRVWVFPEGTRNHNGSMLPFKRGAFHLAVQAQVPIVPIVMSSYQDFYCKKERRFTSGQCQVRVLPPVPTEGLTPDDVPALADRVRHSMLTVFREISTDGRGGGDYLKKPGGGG
Chain of UniProt P35611 (P35611 whole entry, looked up): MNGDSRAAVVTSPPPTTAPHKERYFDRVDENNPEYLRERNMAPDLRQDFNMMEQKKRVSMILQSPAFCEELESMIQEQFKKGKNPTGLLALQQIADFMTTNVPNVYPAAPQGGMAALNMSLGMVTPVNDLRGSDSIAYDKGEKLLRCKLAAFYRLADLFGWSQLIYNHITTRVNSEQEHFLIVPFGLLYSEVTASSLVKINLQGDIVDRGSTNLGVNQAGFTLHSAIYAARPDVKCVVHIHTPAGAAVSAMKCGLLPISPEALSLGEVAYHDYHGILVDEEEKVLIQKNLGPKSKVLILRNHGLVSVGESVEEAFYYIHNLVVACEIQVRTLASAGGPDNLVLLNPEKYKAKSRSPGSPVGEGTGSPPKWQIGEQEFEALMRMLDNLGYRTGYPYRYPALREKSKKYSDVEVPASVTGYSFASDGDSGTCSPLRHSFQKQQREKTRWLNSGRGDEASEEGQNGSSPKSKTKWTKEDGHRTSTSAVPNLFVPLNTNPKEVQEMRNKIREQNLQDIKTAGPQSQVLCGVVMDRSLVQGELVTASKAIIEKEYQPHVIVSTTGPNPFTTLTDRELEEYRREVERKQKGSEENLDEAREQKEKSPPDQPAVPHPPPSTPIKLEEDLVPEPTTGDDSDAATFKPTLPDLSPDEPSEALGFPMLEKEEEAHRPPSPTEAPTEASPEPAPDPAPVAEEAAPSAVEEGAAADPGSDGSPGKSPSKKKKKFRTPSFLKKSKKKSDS
Chain of UniProt Q9P287 (Q9P287 whole entry, looked up): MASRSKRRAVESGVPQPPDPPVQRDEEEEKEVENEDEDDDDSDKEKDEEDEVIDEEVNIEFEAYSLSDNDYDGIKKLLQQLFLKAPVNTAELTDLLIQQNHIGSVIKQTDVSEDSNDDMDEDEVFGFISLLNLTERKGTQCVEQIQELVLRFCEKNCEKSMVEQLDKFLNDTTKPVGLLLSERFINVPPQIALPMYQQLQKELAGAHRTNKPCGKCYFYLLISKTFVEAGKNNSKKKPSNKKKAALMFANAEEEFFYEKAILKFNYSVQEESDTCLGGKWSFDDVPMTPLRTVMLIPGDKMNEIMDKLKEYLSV
Chain of UniProt Q8N6S5 (Q8N6S5 whole entry, looked up): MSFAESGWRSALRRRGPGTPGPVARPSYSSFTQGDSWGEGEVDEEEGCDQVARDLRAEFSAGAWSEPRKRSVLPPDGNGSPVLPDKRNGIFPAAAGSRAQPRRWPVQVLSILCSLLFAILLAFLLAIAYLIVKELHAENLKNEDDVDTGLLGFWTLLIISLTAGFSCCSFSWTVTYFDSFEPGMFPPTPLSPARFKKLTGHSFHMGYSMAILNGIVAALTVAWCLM
Chain of UniProt O95433 (O95433 whole entry, looked up): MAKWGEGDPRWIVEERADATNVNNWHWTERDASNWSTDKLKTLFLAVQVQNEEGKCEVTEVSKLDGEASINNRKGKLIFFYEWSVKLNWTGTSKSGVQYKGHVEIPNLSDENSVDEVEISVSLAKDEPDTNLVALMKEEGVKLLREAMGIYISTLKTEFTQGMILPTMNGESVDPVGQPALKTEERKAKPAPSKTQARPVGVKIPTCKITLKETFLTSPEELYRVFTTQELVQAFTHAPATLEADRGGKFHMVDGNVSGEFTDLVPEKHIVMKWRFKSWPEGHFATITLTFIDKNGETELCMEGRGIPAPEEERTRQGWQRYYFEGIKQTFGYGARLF
Chain of UniProt Q9NVI7 (Q9NVI7 whole entry, looked up): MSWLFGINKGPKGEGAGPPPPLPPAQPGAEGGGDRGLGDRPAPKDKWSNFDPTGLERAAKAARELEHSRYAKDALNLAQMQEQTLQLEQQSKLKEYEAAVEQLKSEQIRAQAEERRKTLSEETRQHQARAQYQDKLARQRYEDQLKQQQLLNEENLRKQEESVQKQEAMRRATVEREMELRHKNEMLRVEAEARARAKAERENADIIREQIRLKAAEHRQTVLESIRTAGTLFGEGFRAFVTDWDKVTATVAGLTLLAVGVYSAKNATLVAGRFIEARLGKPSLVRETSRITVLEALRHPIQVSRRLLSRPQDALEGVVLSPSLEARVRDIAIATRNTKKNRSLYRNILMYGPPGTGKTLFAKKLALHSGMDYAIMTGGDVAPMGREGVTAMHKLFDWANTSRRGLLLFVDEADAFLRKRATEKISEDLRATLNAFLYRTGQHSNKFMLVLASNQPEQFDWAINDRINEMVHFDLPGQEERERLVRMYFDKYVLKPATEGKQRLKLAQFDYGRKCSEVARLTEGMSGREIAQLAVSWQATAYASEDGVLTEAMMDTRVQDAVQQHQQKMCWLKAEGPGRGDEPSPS
Chain of UniProt Q16864 (Q16864 whole entry, looked up): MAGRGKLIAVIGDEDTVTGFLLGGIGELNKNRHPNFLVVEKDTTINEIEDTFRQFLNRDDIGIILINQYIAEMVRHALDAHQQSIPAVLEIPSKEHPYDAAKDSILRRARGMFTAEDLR

Compound in the first assay: Cc1sc2c(c1C)C(c1ccc(Cl)cc1)=N[C@@H](CC(=O)OC(C)(C)C)c1nnc(C)n1-2
The assay can be described thus: log2 fold change, soluble protein after heating vs DMSO (PISA); higher = thermal stabilisation; K562 cells, 10 uM, 30 min; active = over 0.2 and 3.5 SD of the protein, either way, in both replicates (recomputed). The method in brief:
(§1)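 K562 cells (2×10^6 cells/mL) were treated with 10 μM compound for 30 min, and aliquots were heated for 3 min over 48°C-58°C. Pooled aliquots were extracted in PBS with 0.5% NP-40 at 4°C, and the supernatant after 21,000xg for 90 min was measured by TMTpro 16plex LC-MS/MS with channel sums equalised. Reported thermal stability, relative to control samples and from duplicates, is a log2 fold change.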
ACADM isoform 2 (UniProt P11310): the log2 fold change was -0.016 (inactive).
Still for that read-out and setting: the result for ARHGAP25 isoform 4 (UniProt P42331) reads -0.018 (inactive).
Same read-out and setting: with BPHL (UniProt Q86WA6) the figure was 0.136 (inactive).
On the same count and under the same terms, the result for ACSL3 (UniProt O95573) reads -0.014 (inactive).
Consider ARL6IP6 (UniProt Q8N6S5), for which the log2 fold change is 0.164 (inactive).
Still for that read-out and setting: the result for ATG9A (UniProt Q7Z3C6) reads -0.028 (inactive); that for ABCC5 (UniProt O15440), -0.001 (inactive).
Same read-out and setting: with ATAD3A isoform 2 (UniProt Q9NVI7) the figure was 0.08 (inactive).
As for BRD4 (UniProt O60885), the log2 fold change was 1.99 (active).
The same measure, in the same setting: the result for AIP (UniProt O00170) reads -0.004 (inactive).
Still for that read-out and setting: the result for AGPAT1 (UniProt Q99943) reads -0.032 (inactive).
Same read-out and setting: with ANAPC2 (UniProt Q9UJX6) the figure was 0.017 (inactive); with AHSA1 (UniProt O95433), -0.024 (inactive); with ADD1 isoform 3 (UniProt P35611), -0.014 (inactive).
On to BCCIP isoform 2 (UniProt Q9P287), for which the log2 fold change is -0.035 (inactive).
On the same count and under the same terms, the result for AASDH (UniProt Q4L235) reads -0.05 (inactive).

Compound in the next assay: c1ccc([C@@H]2C[C@H]2NC2CCNCC2)cc1
The description is as above. The method, boiled down: as §1
Turning to AUP1 (UniProt Q9Y679), the log2 fold change was -0.051 (inactive).
The same measure, in the same setting: the result for ACSM3 (UniProt Q53FZ2) reads -0.029 (inactive); that for AHCYL1 (UniProt O43865), -0.037 (inactive).
Turning to AP2B1 isoform 2 (UniProt P63010), the log2 fold change is -0.002 (inactive).
For ACP1 isoform 2 (UniProt P24666), the log2 fold change is 0.022 (inactive).
The same measure, in the same setting: with BZW2 (UniProt Q9Y6E2) the figure was -0.014 (inactive).
With ATP9B (UniProt O43861), the log2 fold change is 0.071 (inactive).
Still for that read-out and setting: with AGRN (UniProt O00468) the figure was 0.028 (inactive).
Same read-out and setting: with ALDH1B1 (UniProt P30837) the figure was 0.009 (inactive).
Still for that read-out and setting: with ACSL4 (UniProt O60488) the figure was -0.031 (inactive); with ATP6V1F isoform 2 (UniProt Q16864), 0.02 (inactive); with ALDH18A1 (UniProt P54886), 0.02 (inactive).
As for ARFGAP2 (UniProt Q8N6H7), the log2 fold change was 0.006 (inactive).
On the same count and under the same terms, the result for BAP1 (UniProt Q92560) reads -0.037 (inactive).
Consider APH1A (UniProt Q96BI3), for which the log2 fold change was -0.153 (inactive).
The same measure, in the same setting: with ACADM isoform 2 (UniProt P11310) the figure was -0.031 (inactive).
Take ARHGAP25 isoform 4 (UniProt P42331): the log2 fold change was 0.109 (inactive).
Still for that read-out and setting: the result for BPHL (UniProt Q86WA6) reads -0.065 (inactive).
Take ACSL3 (UniProt O95573): the log2 fold change was -0.036 (inactive).
Still for that read-out and setting: the result for ARL6IP6 (UniProt Q8N6S5) reads 0.118 (inactive); that for ATG9A (UniProt Q7Z3C6), -0.05 (inactive).
Same read-out and setting: the result for ABCC5 (UniProt O15440) reads -0.025 (inactive); that for ATAD3A isoform 2 (UniProt Q9NVI7), 0.054 (inactive).
Still for that read-out and setting: with BRD4 (UniProt O60885) the figure was 0.029 (inactive).
AIP (UniProt O00170): the log2 fold change is -0.018 (inactive).
The same measure, in the same setting: with AGPAT1 (UniProt Q99943) the figure was 0.023 (inactive); with ANAPC2 (UniProt Q9UJX6), -0.049 (inactive).
As for AHSA1 (UniProt O95433), the log2 fold change was -0.003 (inactive).
The same measure, in the same setting: with ADD1 isoform 3 (UniProt P35611) the figure was 0.024 (inactive).
In the case of BCCIP isoform 2 (UniProt Q9P287), the log2 fold change was 0.014 (inactive).
Regarding AASDH (UniProt Q4L235), the log2 fold change is 0.037 (inactive).
